The panel holds about 83,000 compounds, 20% with a hit somewhere; the sample as a whole holds those more often.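 How to read the values: 0–100, growth inhibition (40 = 60% inhibited); 0, no net growth; -100 to 0, cell death (-40 = 40% of starting cells died; -100 = all dead).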 The source made the active and inactive calls. The calls were made as follows: active = growth percent below 10; inactive = the rest.

The assay concerns HL-60(TB) leukemia. Description: NCI-60 one-dose screen, 48 h (100 = growth as untreated, 0 = no growth, -100 = all killed). Conditions: 10 µM unless noted.
Consider `COc1ccc(-c2nc3c(N)c(CO)c(C)nc3o2)cc1`, for which the growth is 98.3% (inactive). Regarding `COC(=O)/C(CCC=C(C)C)=C1\[C@@H](OC(C)=O)C[C@@]2(C)[C@H]1C[C@@H](O)[C@H]1[C@@]3(C)CC[C@H](NCc4ccccc4)[C@@H](C)[C@@H]3CC[C@@]12C`, the growth was 43% (inactive). Regarding `Fc1ccc(NCc2cn(-c3ccccc3)nc2-c2ccc(OCc3ccccc3)cc2)cc1Cl`, the growth is 79.5% (inactive). `Oc1ccc(CCC2CCCC(CCc3ccc(OCCF)cc3)N2)cc1` (stereo not drawn): the growth is 82% (inactive). Turning to `NS(=O)(=O)c1ccc(-n2nc(-c3ccc(Cl)cc3)c3ccccc3c2=O)cc1`, the growth was 95.2% (inactive). The value for `Cc1nn(-c2ccccc2)c2c1N=c1s/c(=C\c3cn(-c4ccccc4)nc3-c3ccc(Cl)cc3)c(=O)n1C(C)N2` (stereo not drawn) was 78.5% (inactive). As to `O=C(CN1CCN(c2cc3c(cc2F)c(=O)c(C(=O)O)cn3C2CC2)CC1)Nc1ccc(C(=O)/C=C/c2ccccc2)cc1`, the growth was 40.9% (inactive). With `Cc1cn(-c2cccc(NC(=O)c3ccc(C)c(Nc4nccc(-c5cccnc5)n4)c3)c2)cn1`, the growth was 10.4% (inactive).

For the origin of these results see PubChem BioAssay (NCI).
